The supplement of paper PMC8728848
About 410 targets per protein were measured; listed, in parts, are those with the strongest signals and a random draw of the rest.

Experiments:
Assay in all cases: glycan array binding signal (z-score within array); higher = stronger binding
Conditions in all cases: glycan notation: IUPAC condensed, linker removed
Fuc(a1-2)Gal(b1-3)GalNAc = molecular target: Fuc(a1-2)Gal(b1-3)GalNAc
Method in brief: (§1)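 From the Consortium for Functional Glycomics database, 3228 arrays were curated, keeping only those whose protein sequence was available. Binding is given as a within-array Z-score averaged across arrays sharing a protein sequence and across linkers. Negative Z-scores can be read as non-binding.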

[1] = molecular target: Fuc(a1-2)Gal(b1-3)GlcNAc(b1-3)[Fuc(a1-2)Gal(b1-3)GlcNAc(b1-6)]GalNAc
Method in brief: as §1

[2] = molecular target: Fuc(a1-2)Gal(b1-3)[Fuc(a1-4)]GlcNAc(b1-2)Man(a1-3)[Fuc(a1-2)Gal(b1-3)[Fuc(a1-4)]GlcNAc(b1-2)Man(a1-3)]Man(b1-4)GlcNAc(b1-4)GlcNAc
Method in brief: as §1

Fuc(a1-2)Gal(b1-4)Glc = molecular target: Fuc(a1-2)Gal(b1-4)Glc
Method in brief: as §1

[3] = molecular target: Fuc(a1-2)Gal(b1-4)GlcNAc(b1-2)Man(a1-3)[Fuc(a1-2)Gal(b1-4)GlcNAc(b1-2)Man(a1-6)]Man(b1-4)GlcNAc(b1-4)GlcNAc
Method in brief: as §1

[4] = molecular target: Fuc(a1-2)Gal(b1-4)GlcNAc(b1-2)[Fuc(a1-2)Gal(b1-4)GlcNAc(b1-4)]Man(a1-3)[Fuc(a1-2)Gal(b1-4)GlcNAc(b1-2)Man(a1-6)]Man(b1-4)GlcNAc(b1-4)GlcNAc
Method in brief: as §1

[5] = molecular target: Fuc(a1-2)Gal(b1-4)GlcNAc(b1-3)[Fuc(a1-3)[Gal(b1-4)]GlcNAc(b1-6)]Gal(b1-4)Glc
Method in brief: as §1

[6] = molecular target: Fuc(a1-2)Gal(b1-4)[Fuc(a1-3)]GlcNAc(b1-2)[Fuc(a1-2)Gal(b1-4)[Fuc(a1-3)]GlcNAc(b1-4)]Man(a1-3)[Fuc(a1-2)Gal(b1-4)[Fuc(a1-3)]GlcNAc(b1-2)Man(a1-6)]Man(b1-4)GlcNAc(b1-4)GlcNAc
Method in brief: as §1

Fuc(a1-2)Gal6S(b1-4)Glc = molecular target: Fuc(a1-2)Gal6S(b1-4)Glc
Method in brief: as §1

[7] = molecular target: Fuc(a1-2)[Gal(a1-3)]Gal(b1-3)GlcNAc(b1-2)Man(a1-3)[Fuc(a1-2)[Gal(a1-3)]Gal(b1-3)GlcNAc(b1-2)Man(a1-6)]Man(b1-4)GlcNAc(b1-4)GlcNAc
Method in brief: as §1

[8] = molecular target: Gal(a1-3)[Gal(a1-4)]Gal(b1-4)GlcNAc
Method in brief: as §1

[9] = molecular target: Gal(a1-4)Gal(b1-4)GlcNAc(b1-3)Gal(b1-4)Glc
Method in brief: as §1

[10] = molecular target: Gal(b1-3)GlcNAc(b1-2)Man(a1-3)[Gal(b1-3)GlcNAc(b1-2)Man(a1-6)]Man(b1-4)GlcNAc(b1-4)GlcNAc
Method in brief: as §1

[11] = molecular target: Gal(b1-3)GlcNAc(b1-2)Man(a1-3)[Gal(b1-3)GlcNAc(b1-2)Man(a1-6)]Man(b1-4)GlcNAc(b1-4)[Fuc(a1-6)]GlcNAc
Method in brief: as §1

[12] = molecular target: Gal(b1-3)GlcNAc(b1-2)[Gal(b1-3)GlcNAc(b1-6)]Man(a1-6)[Gal(b1-3)GlcNAc(b1-2)Man(a1-3)]Man(b1-4)GlcNAc(b1-4)GlcNAc
Method in brief: as §1

[13] = molecular target: Gal(b1-3)GlcNAc(b1-3)Gal(b1-4)[Fuc(a1-3)]GlcNAc
Method in brief: as §1

[14] = molecular target: Gal(b1-4)GlcNAc(b1-2)Man(a1-3)[GlcNAc(b1-4)][Gal(b1-4)GlcNAc(b1-2)Man(a1-6)]Man(b1-4)GlcNAc(b1-4)GlcNAc
Method in brief: as §1

[15] = molecular target: Gal(b1-4)GlcNAc(b1-2)Man(a1-6)Man(b1-4)GlcNAc(b1-4)GlcNAc
Method in brief: as §1

[16] = molecular target: Gal(b1-4)GlcNAc(b1-3)Gal(b1-4)GlcNAc(b1-3)Gal(b1-4)GlcNAc(b1-3)Gal(b1-4)GlcNAc(b1-2)Man(a1-3)[Gal(b1-4)GlcNAc(b1-3)Gal(b1-4)GlcNAc(b1-3)Gal(b1-4)GlcNAc(b1-3)Gal(b1-4)GlcNAc(b1-2)Man(a1-6)]Man(b1-4)GlcNAc(b1-4)[Fuc(a1-6)]GlcNAc
Method in brief: as §1

[17] = molecular target: Gal(b1-4)GlcNAc(b1-3)Gal(b1-4)GlcNAc(b1-6)[Gal(b1-3)]GalNAc
Method in brief: as §1

Gal(b1-6)Gal = molecular target: Gal(b1-6)Gal
Method in brief: as §1

Gal3S6S(b1-4)GlcNAc = molecular target: Gal3S6S(b1-4)GlcNAc
Method in brief: as §1

Gal3S6S(b1-4)GlcNAc6S = molecular target: Gal3S6S(b1-4)GlcNAc6S
Method in brief: as §1

Gal6S(b1-3)GlcNAc = molecular target: Gal6S(b1-3)GlcNAc
Method in brief: as §1

Gal6S(b1-3)GlcNAc6S = molecular target: Gal6S(b1-3)GlcNAc6S
Method in brief: as §1

Gal6S(b1-4)Glc = molecular target: Gal6S(b1-4)Glc
Method in brief: as §1

Gal6S(b1-4)Glc6S = molecular target: Gal6S(b1-4)Glc6S
Method in brief: as §1

Gal6S(b1-4)GlcNAc = molecular target: Gal6S(b1-4)GlcNAc
Method in brief: as §1

Gal6S(b1-4)GlcNAc6S = molecular target: Gal6S(b1-4)GlcNAc6S
Method in brief: as §1

[18] = molecular target: GalNAc(a1-3)GalNAc(b1-3)Gal(a1-4)Gal(b1-4)GlcNAc
Method in brief: as §1

GalNAc(b1-4)Gal(b1-4)Glc = molecular target: GalNAc(b1-4)Gal(b1-4)Glc
Method in brief: as §1

GalNAc6S(b1-4)GlcNAc = molecular target: GalNAc6S(b1-4)GlcNAc
Method in brief: as §1

Glc(b1-4)Glc = molecular target: Glc(b1-4)Glc
Method in brief: as §1

[19] = molecular target: GlcA3S(b1-3)Gal(b1-4)GlcNAc(b1-2)Man
Method in brief: as §1

[20] = molecular target: GlcA3S(b1-3)Gal(b1-4)GlcNAc(b1-3)Gal(b1-4)Glc
Method in brief: as §1

[21] = molecular target: GlcNAc(a1-3)Gal(b1-4)GlcNAc
Method in brief: as §1

[22] = molecular target: GlcNAc(a1-6)Gal(b1-4)GlcNAc
Method in brief: as §1

[23] = molecular target: GlcNAc(b1-3)Gal(b1-4)GlcNAc(b1-3)Gal(b1-4)GlcNAc(b1-2)Man(a1-3)[GlcNAc(b1-3)Gal(b1-4)GlcNAc(b1-3)Gal(b1-4)GlcNAc(b1-2)Man(a1-6)]Man(b1-4)GlcNAc(b1-4)[Fuc(a1-6)]GlcNAc
Method in brief: as §1

[24] = molecular target: GlcNAc(b1-4)Gal(b1-4)GlcNAc
Method in brief: as §1

[25] = molecular target: Neu5Ac(a2-3)Gal(b1-4)GlcNAc(b1-2)Man(a1-3)[Neu5Ac(a2-3)Gal(b1-4)GlcNAc(b1-2)Man(a1-6)]Man(b1-4)GlcNAc(b1-4)[Fuc(a1-6)]GlcNAc
Method in brief: as §1

[26] = molecular target: Neu5Ac(a2-3)Gal(b1-4)GlcNAc(b1-3)Gal(b1-4)GlcNAc(b1-3)Gal(b1-4)GlcNAc
Method in brief: as §1

[27] = molecular target: Neu5Ac(a2-3)Gal(b1-4)GlcNAc(b1-3)Gal(b1-4)GlcNAc(b1-3)Gal(b1-4)GlcNAc(b1-2)Man(a1-3)[Neu5Ac(a2-3)Gal(b1-4)GlcNAc(b1-3)Gal(b1-4)GlcNAc(b1-3)Gal(b1-4)GlcNAc(b1-2)Man(a1-6)]GalNAc
Method in brief: as §1

[28] = molecular target: Neu5Ac(a2-3)Gal(b1-4)GlcNAc(b1-3)Gal(b1-4)GlcNAc(b1-3)[Neu5Ac(a2-3)Gal(b1-4)GlcNAc(b1-3)Gal(b1-4)GlcNAc(b1-6)]GalNAc
Method in brief: as §1

[29] = molecular target: Neu5Ac(a2-3)Gal(b1-4)[Fuc(a1-3)]GlcNAc(b1-3)Gal(b1-4)GlcNAc
Method in brief: as §1

[30] = molecular target: Neu5Ac(a2-3)Gal6S(b1-4)GlcNAc
Method in brief: as §1

[31] = molecular target: Neu5Ac(a2-6)Gal(b1-4)GlcNAc(b1-2)Man(a1-3)Man(b1-4)GlcNAc(b1-4)GlcNAc
Method in brief: as §1

[32] = molecular target: Neu5Ac(a2-6)Gal(b1-4)GlcNAc(b1-2)Man(a1-6)[Gal(b1-4)GlcNAc(b1-2)Man(a1-3)]Man(b1-4)GlcNAc(b1-4)GlcNAc
Method in brief: as §1

[33] = molecular target: Neu5Ac(a2-6)Gal(b1-4)GlcNAc(b1-6)[Gal(b1-3)]GalNAc
Method in brief: as §1

[34] = molecular target: Neu5Ac(a2-6)GlcNAc(b1-4)GlcNAc
Method in brief: as §1

[35] = molecular target: Neu5Gc(a2-8)Neu5Gc(a2-6)Gal(b1-4)GlcNAc
Method in brief: as §1

B1: GS13846A-bth-444-19-444 (Bacteroides thetaiotaomicron) (protein)
chain: SCENEFDVSDKADSLISVTVNTLNNQAAYNVGETAQAELWIQRGGLKDASGKVQFVVDPLLLDSLNQEDKTNYELLPENCYEMTNTEFTVDKNELCGYITYHPEKILALSAYNETKYVLPLRLISNDLAINPARNTSFLAFTILEPIVHISNAGVYNINPDLTSTMDIQIGVPFTNKWDILCNLTEDLSLIDEYNQINKVNFTLLPENAYTAPESVTLQEGVSQITASYQLKNNLVPGNYILPIKIGSITASQGGVPNNSLVIDEESNVLFCIVKEGNKINKSGWEVIECSSEHAGNEATYMIDDNESTYWHCKFKNEAGSSVPPFHFIIDMKKEITIAQIDLLNRGDGAANNIKWVEFYASNNNSEWDKIGAGDFNDEGTRATFRYYVKSTKARYLKLIIPEGYGNNCPPAAIRELTVYGLEGNN
glycan array binding signal (z-score) (Fuc(a1-2)Gal(b1-3)GalNAc): -0.247 | glycan array binding signal (z-score) [1]: -0.101 | glycan array binding signal (z-score) [2]: -0.423 | glycan array binding signal (z-score) (Fuc(a1-2)Gal(b1-4)Glc): -0.176 | glycan array binding signal (z-score) [3]: 0.384 | glycan array binding signal (z-score) [4]: -0.079 | glycan array binding signal (z-score) [5]: 0.069 | glycan array binding signal (z-score) [6]: -0.407 | glycan array binding signal (z-score) (Fuc(a1-2)Gal6S(b1-4)Glc): -0.234 | glycan array binding signal (z-score) [7]: -0.305 | glycan array binding signal (z-score) [8]: 2.7 | glycan array binding signal (z-score) [9]: -0.018 | glycan array binding signal (z-score) [10]: 0.242 | glycan array binding signal (z-score) [11]: 3.4 | glycan array binding signal (z-score) [12]: -0.163 | glycan array binding signal (z-score) [13]: 0.028 | glycan array binding signal (z-score) [14]: -0.238 | glycan array binding signal (z-score) [15]: -0.133 | glycan array binding signal (z-score) [16]: 0.486 | glycan array binding signal (z-score) [17]: -0.308 | glycan array binding signal (z-score) (Gal(b1-6)Gal): -0.188 | glycan array binding signal (z-score) (Gal3S6S(b1-4)GlcNAc): 6.47 | glycan array binding signal (z-score) (Gal3S6S(b1-4)GlcNAc6S): 6.71 | glycan array binding signal (z-score) (Gal6S(b1-3)GlcNAc): 7.3 | glycan array binding signal (z-score) (Gal6S(b1-3)GlcNAc6S): 6.28 | glycan array binding signal (z-score) (Gal6S(b1-4)Glc): 3.68 | glycan array binding signal (z-score) (Gal6S(b1-4)Glc6S): 12.7 | glycan array binding signal (z-score) (Gal6S(b1-4)GlcNAc): 4.8 | glycan array binding signal (z-score) (Gal6S(b1-4)GlcNAc6S): 8.87 | glycan array binding signal (z-score) [18]: -0.175 | glycan array binding signal (z-score) (GalNAc(b1-4)Gal(b1-4)Glc): 0 | glycan array binding signal (z-score) (GalNAc6S(b1-4)GlcNAc): 5.49 | glycan array binding signal (z-score) (Glc(b1-4)Glc): -0.32 | glycan array binding signal (z-score) [19]: -0.266 | glycan array binding signal (z-score) [20]: -0.082 | glycan array binding signal (z-score) [21]: -0.214 | glycan array binding signal (z-score) [22]: -0.052 | glycan array binding signal (z-score) [23]: 0.103 | glycan array binding signal (z-score) [24]: -0.193 | glycan array binding signal (z-score) [25]: -0.407 | glycan array binding signal (z-score) [26]: 0.067 | glycan array binding signal (z-score) [27]: -0.089 | glycan array binding signal (z-score) [28]: -0.336 | glycan array binding signal (z-score) [29]: -0.205 | glycan array binding signal (z-score) [30]: -0.129 | glycan array binding signal (z-score) [31]: -0.287 | glycan array binding signal (z-score) [32]: -0.298 | glycan array binding signal (z-score) [33]: 1.86 | glycan array binding signal (z-score) [34]: 0.027 | glycan array binding signal (z-score) [35]: -0.262
